Most compounds without a hit are left out; they make up all but 2.8% or so of the library.
SNCA expr inhib: Primary qHTS assay for inhibitors of alpha-synuclein gene (SNCA) expression. AID 1671194, 2021. HEK-293 SNCA-luciferase knock-in, luminescence, 24 h. Potency, µM (doses to about 57.2 µM), actives largely listed as inhibitors. 0.17% of 140,000 active; further: nearly all actives have a fitted effect of over 45% in size
KDM5B inh: Primary screen for KDM5B Histone Demethylases FDH-coupled qHTS; Lysine-specific demethylase 5B (Homo sapiens), Q9UGL1; KDM5B demethylase, FDH-coupled NADH fluorescence (FDH is formaldehyde dehydrogenase); Potency, µM (highest dose often 57.7 µM), actives largely listed as inhibitors; 2.6% of 220,000 active; AID 1347165, 2019; further: nearly all actives have a fitted effect of over 70% in size
Target sequence (Q9UGL1 whole entry, looked up): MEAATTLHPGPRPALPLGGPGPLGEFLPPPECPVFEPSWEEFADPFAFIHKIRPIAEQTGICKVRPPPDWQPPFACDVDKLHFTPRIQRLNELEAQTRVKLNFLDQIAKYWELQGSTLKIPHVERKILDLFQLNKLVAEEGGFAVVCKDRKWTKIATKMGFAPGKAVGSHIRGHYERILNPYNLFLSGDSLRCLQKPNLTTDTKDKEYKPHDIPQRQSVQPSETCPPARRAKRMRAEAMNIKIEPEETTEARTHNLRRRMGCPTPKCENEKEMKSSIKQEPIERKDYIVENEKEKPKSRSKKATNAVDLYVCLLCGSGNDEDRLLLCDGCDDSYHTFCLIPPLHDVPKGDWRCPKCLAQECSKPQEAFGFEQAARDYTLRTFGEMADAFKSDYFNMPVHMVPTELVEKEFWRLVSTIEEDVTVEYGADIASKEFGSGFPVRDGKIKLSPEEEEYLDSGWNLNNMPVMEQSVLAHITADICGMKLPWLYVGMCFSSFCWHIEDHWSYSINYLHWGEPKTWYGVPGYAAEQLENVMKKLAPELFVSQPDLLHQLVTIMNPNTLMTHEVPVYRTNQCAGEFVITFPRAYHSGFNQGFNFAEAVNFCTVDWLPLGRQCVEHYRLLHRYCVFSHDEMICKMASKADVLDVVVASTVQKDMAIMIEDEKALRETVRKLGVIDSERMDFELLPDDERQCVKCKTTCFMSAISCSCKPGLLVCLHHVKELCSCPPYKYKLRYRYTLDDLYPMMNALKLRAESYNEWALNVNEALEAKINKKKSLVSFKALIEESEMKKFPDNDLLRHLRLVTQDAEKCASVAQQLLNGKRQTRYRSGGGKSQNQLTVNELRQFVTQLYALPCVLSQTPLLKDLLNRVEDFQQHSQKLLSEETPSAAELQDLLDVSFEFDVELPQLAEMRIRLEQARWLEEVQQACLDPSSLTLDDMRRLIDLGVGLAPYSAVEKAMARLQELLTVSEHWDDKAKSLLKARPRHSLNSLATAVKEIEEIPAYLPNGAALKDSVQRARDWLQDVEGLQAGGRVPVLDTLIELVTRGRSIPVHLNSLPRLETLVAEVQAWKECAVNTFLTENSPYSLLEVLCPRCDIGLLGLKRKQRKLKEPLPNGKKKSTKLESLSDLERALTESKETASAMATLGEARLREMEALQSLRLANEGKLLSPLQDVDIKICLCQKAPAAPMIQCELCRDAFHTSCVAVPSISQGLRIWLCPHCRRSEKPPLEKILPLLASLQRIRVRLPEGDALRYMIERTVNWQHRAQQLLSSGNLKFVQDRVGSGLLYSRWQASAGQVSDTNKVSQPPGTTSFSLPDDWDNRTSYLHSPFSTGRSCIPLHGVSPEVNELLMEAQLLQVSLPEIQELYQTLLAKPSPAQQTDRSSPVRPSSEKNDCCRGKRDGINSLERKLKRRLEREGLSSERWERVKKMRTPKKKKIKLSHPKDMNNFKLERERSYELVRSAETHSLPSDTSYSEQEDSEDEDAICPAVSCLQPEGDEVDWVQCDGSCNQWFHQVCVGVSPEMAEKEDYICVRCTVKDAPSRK
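Inhibition is measured as reduced NADH fluorescence generation from FDH coupling to formaldehyde release. Truncated KDM5BΔAP at 200 nM final acts on H3K4me3 peptide (12.5 µM in substrate mix) in pH 7.5 HEPES buffer with Tween-20, 30 min, room temperature.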
HEK293 viab: GF-AFC viability counterscreen for inhibitors of alpha-synuclein gene (SNCA) expression; HEK-293-SNCA-luc viability, GF-AFC fluorescence, 24 h; Potency, µM (series often up to 57.1 µM), usual class: cytotoxic; 0.12% of 150,000 active; further: nearly all actives have a fitted effect of over 30% in size
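Cytotoxicity counterscreen: after 24 h compound treatment of genome-edited SNCA-luciferase HEK-293 cells, live-cell protease substrate GF-AFC read by fluorescence after 30 min; activity scaled between DMSO (0%) and medium-only (-100%), curves Hill-fitted.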
IP6K1 inh: Primary qHTS assay for small molecule inhibitors of Inositol hexaphosphate kinase 1 (IP6K1). Inositol hexakisphosphate kinase 1 (Homo sapiens), Q92551. IP6K1 kinase, ADP-Glo luminescence, 2 h; hits give low values. activity change, % (series mostly up to about 58 µM). 0.81% of 140,000 active; in the data active means activity change below about -25%
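ADP-Glo luminescence measures ADP made by human IP6K1 during a 2 h RT reaction with ATP/IP6 (mix at 1.3 mM/130 uM); top library doses 57.5 and 19.1 uM final.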
Of the large screens only hits and unclear results are named; the others gave an inactive call; ! = not confirmed by another sample. Unless noted, the call rests on the fitted dose curve; in most records, active means well fitted curve in the direction sought with a large enough effect; inconclusive means small, poorly fitted or top-dose-only effect, or another doubt; inactive means no such curve, though single readings can be large; an effect the other way counts as inactive or inconclusive.

COc1ccc(OC)c(C2=NOC(C(=O)O)C2)c1 (stereo unspecified)	KDM5B inh 28µM
O=C(Nc1cccc(C(F)(F)F)c1)c1nc2c(o1)CCN(Cc1cccc(F)c1)CC2	KDM5B inh 28µM
O=C(c1ccc(Cl)cc1)N1CC2(CCN(Cc3ccncc3)C2)OCc2ccccc21 (stereo unspecified)	KDM5B inh 40µM
COC(=O)CCCc1c(-c2ccccn2)[nH]c2ccccc12	none (no result: SNCA expr inhib, HEK293 viab, IP6K1 inh)
c1ccc(CCN2CCNc3cc(-c4cn[nH]c4)ncc3C2)cc1	KDM5B inh inconclusive, HEK293 viab inconclusive
CC(=O)Nc1cc(-c2cn(C)c(=O)n3cc(CN4CC[S+](=O)([O-])CC4)nc23)ccn1	KDM5B inh 35µM
CCCCN(Cc1ccco1)C(=O)Cn1ncc2c([nH]c3ccccc32)c1=O	KDM5B inh inconclusive
Cc1ccc(NC(=O)c2ncoc2-c2cccs2)c(C)c1	none (no result: SNCA expr inhib, HEK293 viab, IP6K1 inh)
Cn1cccc1CN1CCC2CC(=O)NCCC2C1 (stereo unspecified)	KDM5B inh 100µM
COCCNC(=O)c1nc2sccn2c1-c1cccnc1	none (no result: KDM5B inh)
COCCN1CCC2(C1)CN(C)c1ccc(C(=O)NCC3CC3)cc12 (stereo unspecified)	KDM5B inh 35.5µM
O=C(CC1CCOCC1)NCc1cccnc1	none
O=C(O)c1ccc(-c2nnc3ccc(NC(=O)C4CCC4)cn23)cc1	KDM5B inh 31.6µM
C[C@@]1(O)CCN(Cc2ccc3c4c(cccc24)C(=O)OC3)C[C@@H]1O	KDM5B inh 28µM
CN(C)C(=O)c1ccc2c(c1)n(Cc1cccc(F)c1)c(=O)c1ccnn12	KDM5B inh 31.6µM
O=C1N(C2CCOCC2)CCCC12CCN(c1ccc(Cl)cn1)C2 (stereo unspecified)	KDM5B inh 28µM
COc1ccc(-c2cc3nc4c(c(=O)n3[nH]2)CN(C(=O)c2sccc2C)CC4)cc1	KDM5B inh inconclusive
COCc1nc2nc(-c3ccccc3)c(Nc3ccncc3)cc2n1C	KDM5B inh inconclusive
CC(C)(O)C(=O)N1CCN(c2ccc(C(F)(F)F)c(C3=C(c4c[nH]c5ccccc45)C(=O)NC3=O)c2)CC1	none (no result: SNCA expr inhib, KDM5B inh)
Cc1ccc(-c2[nH]ncc2CN2CCc3nc(N4CCN(C)CC4)[nH]c(=O)c3CC2)cc1	none
O=C1[C@@H]2C[C@@H](CN2C2CCC2)Oc2ccccc2N1Cc1ccc(OC(F)(F)F)cc1	none
O=C(NCC1Cn2cccc2CN1Cc1ccccc1)c1ccccn1 (stereo unspecified)	none (no result: KDM5B inh)
Cc1cccc(C)c1NC(=O)Cn1c(=O)cc(C(=O)N2CCCCC2)c2ccccc21	none (no result: SNCA expr inhib, HEK293 viab, IP6K1 inh)
Fc1ccc(Cc2nc3nccc(-c4cccs4)n3n2)cc1	KDM5B inh 28.2µM
Cc1ccc(-c2nnc(SC3=CS(=O)(=O)c4ccccc43)o2)cc1	none (no result: SNCA expr inhib, HEK293 viab, IP6K1 inh)
CC1CCN(C(=O)c2ccc(-c3ccc(N4CCSCC4)nc3)cc2)CC1	SNCA expr inhib inconclusive, KDM5B inh 28µM, HEK293 viab inconclusive
C[C@@]12C(=O)OC(=O)[C@@]1(C)C1CCC2O1	SNCA expr inhib 15.2µM, HEK293 viab inconclusive (no result: KDM5B inh, IP6K1 inh)
Cn1cnc(CN2CCNc3cc(Nc4ccccc4)ncc3C2)c1	none
COc1cccc(-c2ccnc(-c3nnc(C)n3C3CCCCC3)c2)c1	none
COc1ccc(-c2ccnc3nc(CC(C)C)nn23)cc1	none
COCCN1C(=O)c2ccccc2C(C(=O)Nc2ccc(OC)cc2)C12CCCC2 (stereo unspecified)	KDM5B inh 15.8µM
COCCNC(=O)c1ccc2c(c1)N(C)C(CC(=O)NCc1ccccn1)CO2 (stereo unspecified)	SNCA expr inhib inconclusive, KDM5B inh 28µM
COc1ccccc1NC(=O)Cn1c(C)ccc(NC(=O)Nc2ccc(C)cc2)c1=O	KDM5B inh 17.8µM
Cc1ccc(-c2cc3c(=O)n(CCNC(=O)c4cccc(N(C)C)c4)ccn3n2)cc1C	KDM5B inh 17.8µM
CCCNC(=O)Cc1csc2nc(C)c(-c3cc(C)n(-c4ccc(Cl)c(Cl)c4)n3)c(=O)n12	KDM5B inh 28µM
O=C(Nc1nccs1)c1ccc2c(c1)OCCN(CCC(F)(F)F)C2	none
O=C(NCc1cccnc1)c1ccc2c(c1)n(Cc1ccccc1)c(=O)c1ccnn12	KDM5B inh 28.2µM
O=C(c1ccc2cc[nH]c2c1)N1CCC(N2C(=O)C3(CCCCC3)C2c2ccncc2)CC1 (stereo unspecified)	KDM5B inh inconclusive
CN(Cc1ccc(N2CCCCC2)cc1)C(=O)CCC[C@H]1NC[C@@H]2C[C@H]1CN(Cc1ccccc1)C2	SNCA expr inhib inconclusive, KDM5B inh inconclusive, HEK293 viab 22µM
COc1ccc(-c2nc(-c3nnn4c3COC(c3ccc(Cl)cc3)C4)no2)cc1OC (stereo unspecified)	KDM5B inh 28.2µM
CC(C)c1noc(COc2ccc(C(=O)NC3CC3)cc2)n1	none (no result: SNCA expr inhib, HEK293 viab, IP6K1 inh)
CN(CCc1ccccc1)CCN1CC2(CCN(c3ncccc3C#N)CC2)OC1=O	KDM5B inh 32µM
Cc1noc(-c2ccc3c(c2)OCO3)c1C(=O)NCCC(c1ccccc1)c1ccccc1	KDM5B inh 20µM
CC1CCN(CCC(=O)O)CC1	none (no result: SNCA expr inhib, HEK293 viab, IP6K1 inh)
COc1ccc(-c2cc3c(cn2)CN(Cc2ccncc2)CCN3)cc1	KDM5B inh 35µM
CCC/C=C\C=C/CCc1cc(O)c([C@@H]2O[C@H](CO)[C@@H](O)[C@H](O)[C@H]2O)c(O)c1C(=O)OC	none (no result: SNCA expr inhib, KDM5B inh)
CC1=C[C@@H](CNC(=O)COc2ccccc2)[C@H](C(C)C)C[C@H]1CC(=O)N1CCN(C)CC1	none
COc1ccc(-c2ccnc3nc(C(C)C)nn23)cc1OC	KDM5B inh 28µM
O=C1Nc2ccc(-c3ccc4c(c3)OCO4)cc2C(=O)N2CC[C@H](NC(=O)N3CCOCC3)[C@@H]12	none
CCOc1ccccc1CN1CCC2(CCN([S+](=O)([O-])c3cccc(C(F)(F)F)c3)CC2)Oc2ccccc21	KDM5B inh 13µM
Cc1ccc([N+](=O)[O-])cc1S(=O)(=O)N1CCn2cccc2C1c1ccccc1 (stereo unspecified)	KDM5B inh inconclusive
COc1ccccc1-c1cc(C(=O)NCc2ccnc(N)c2)c2c(c1)ncn2C	SNCA expr inhib inconclusive, KDM5B inh inconclusive
COc1ccc(-c2ccnc3nc(C(C)C)nn23)cc1	KDM5B inh 25µM
CCc1noc(-c2cccn3c(CNC(=O)c4cccc(N(C)C)c4)nnc23)n1	none
CCc1cccc(C)c1Nc1c(-c2ccc(N(C)C)cc2)nc2cnccn12	KDM5B inh inconclusive, HEK293 viab inconclusive
O=C(C1CCCCC1)N1CC[C@](O)(c2ccccc2)[C@H](N2CCCC2)C1	KDM5B inh 8.91µM
CC(C)S(=O)(=O)NCC1Cn2cccc2CN1Cc1ccccc1 (stereo unspecified)	KDM5B inh inconclusive
Cc1noc(C)c1-c1cc2cc(CO)oc2c(NCC2CCOCC2)n1	KDM5B inh 31.6µM
CCCOC1CCCN(C(=O)c2ccc3nc(-c4ccc(F)cc4)cn3c2)C1 (stereo unspecified)	KDM5B inh 28µM
